Screens (PubChem)
Hits are enriched below; roughly 3.3% of the tested compounds scored in any of these assays.
AmpC no deterg – qHTS Inhibitors of AmpC Beta-Lactamase (assay without detergent); P00811; AmpC nitrocefin hydrolysis, absorbance 480 nm, 0.0001% Triton; Potency, µM (series often up to 57.1 µM), usual class: inhibitors; hit rate 0.52% among 330,000; AID 485341, 2010; further: nearly all actives have a fitted effect of over 20% in size
Target sequence (P00811 whole entry, looked up): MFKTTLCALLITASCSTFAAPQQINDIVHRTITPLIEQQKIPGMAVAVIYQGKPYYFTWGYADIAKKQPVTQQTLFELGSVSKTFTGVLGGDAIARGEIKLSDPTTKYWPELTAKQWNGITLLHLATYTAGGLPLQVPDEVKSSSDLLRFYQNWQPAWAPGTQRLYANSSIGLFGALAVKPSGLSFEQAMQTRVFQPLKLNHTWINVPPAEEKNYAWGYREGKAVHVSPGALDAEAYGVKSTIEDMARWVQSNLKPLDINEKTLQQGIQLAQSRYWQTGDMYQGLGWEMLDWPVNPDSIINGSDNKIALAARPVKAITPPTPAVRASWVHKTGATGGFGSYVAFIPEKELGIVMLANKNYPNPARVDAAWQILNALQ
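20 mM phosphate pH 7.0 + 0.01% (detergent screen) or 0.0001% Triton X-100; 5.3 nM AmpC reagent; cpd preinc 15 min RT; nitrocefin (800 uM stock) to start; A480 q20 s × 4 min; Activity was normalised to no-enzyme and no-compound control wells.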
SARS PLpro yeast – qHTS of Yeast-based Assay for SARS-CoV PLP | S. cerevisiae expressing SARS-CoV PLpro, growth rescue | Potency, µM (highest dose often 32.9 µM), hits mostly activators | hit rate 0.19% among 330,000 | AID 485353, 2010; calls by dose curve; further: nearly all actives have a fitted effect of over 55% in size
AmpC detergent – qHTS Inhibitors of AmpC Beta-Lactamase (assay with detergent). AmpC hydrolysis of nitrocefin, absorbance 480 nm, 0.01% Triton. Potency, µM (series often up to 114 µM), usual class: inhibitors. hit rate 0.041% among 370,000. P00811. AID 485294, 2010; further: nearly all actives have a fitted effect of over 25% in size
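20 mM phosphate pH 7.0 + 0.01% (detergent screen) or 0.0001% Triton X-100; 5.3 nM AmpC reagent; cpd preinc 15 min RT; nitrocefin (800 uM stock) to start; A480 q20 s × 4 min; Activity was normalised to no-enzyme and no-compound control wells.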
TbPYK inhibitor – qHTS of Trypanosoma Brucei Inhibitors; TbPYK enzyme, Kinase-Glo Plus ATP luminescence, 45 min; pyruvate kinase (Trypanosoma brucei), Q57TT1; Potency, µM (titrated, usually from 76.8 µM), usual class: inhibitors; hit rate 0.12% among 410,000; further: nearly all actives have a fitted effect of over 50% in size
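Enzyme and substrate buffer are dispensed first and compound is pin-transferred. ADP at 130 uM final then starts the reaction, which runs 45 min at room temperature. Detection reagent is added for 10 min before luminescence is imaged.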
Sm TGR inh – qHTS Assay for the Inhibitors of Schistosoma Mansoni Peroxiredoxins; hit rate 3% among 360,000; Potency, µM (doses to about 114 µM), actives largely listed as inhibitors; AID 485364, 2010; Schistosoma mansoni thioredoxin glutathione reductase (TGR), Q962Y6; purified TGR, DTNB reduction, TNB absorbance 405 nm; further: nearly all actives have a fitted effect of over 60% in size
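TGR 20 nM + NADPH 100 uM (dispensed conc.), cpd preinc 15 min RT; start with NADPH (500 uM addition) then DTNB (15 mM addition). Kinetic TNB absorbance, 405 nm filter. Four-parameter Hill fit across titration.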
RE007 growth inh – qHTS Assay for Inhibitors of the HIV-1 protein Vpr; S. pombe RE007 Vpr strain, BacTiter-Glo ATP luminescence, 24 h; Potency, µM (doses to about 92.2 µM), hits mostly inhibitors; hit rate 0.21% among 360,000; AID 651644, 2012; active means well fitted falling curve with a large enough effect; inconclusive means small, poorly fitted or top-dose-only effect; inactive means no such curve, though single readings can be large or run the other way; further: nearly all actives have a fitted effect of over 50% in size
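Fission yeast strain RE007, carrying one chromosomally integrated HIV-1 vpr copy, was seeded at OD 0.01 in PMG+AL medium with 23 nL pinned compound. After 24 h at 30 °C and 99% humidity, viability was read by BacTiter-Glo luminescence.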
Numbers stand for hits; n = inactive; u = inconclusive; x = no result shown; ! = not confirmed by another sample; [ ] = dose if it differs, or a comment. Unless noted, the call rests on the fitted dose curve; in most records, active means well fitted curve in the direction sought with a large enough effect; inconclusive means small, poorly fitted or top-dose-only effect, or another doubt; inactive means no such curve, though single readings can be large; an effect the other way counts as inactive or inconclusive.

SMILES	AmpC no deterg	SARS PLpro yeast	AmpC detergent	TbPYK inhibitor	Sm TGR inh	RE007 growth inh
Cc1oc(-c2ccccc2Cl)nc1CSCC(=O)NC1CCCC1	n	n	u	n	n	n
COc1ccccc1CN1CC(C(=O)N(C)Cc2ccncc2C)CCC1=O (stereo not given)	n	n	n	n	n	n
CCc1nc(N2CCN(C(=O)c3ccco3)CC2)c2c3c(sc2n1)CCCC3	n	n	n	n	56.2µM	n
Cc1ccc(NS(=O)(=O)c2ccc(Br)s2)nc1	n[2.29 µM]	n	n	n	16µM	n
CC1=C(C(=O)Nc2cccc(Cl)c2)C2(CCCCCC2)OC1=O	x	x	n	n	n	x
COc1ccccc1NC(=O)C(CC=C(Cl)Cl)C(C)=O (stereo not given)	n	n	n	n	35.5µM	n
Brc1cccc(-c2nnn3c2nc(N2CCCCC2)c2ccccc23)c1	x	x	n	n	n	x
O=C(OCn1ncc(Cl)c(Cl)c1=O)c1ccc(F)cc1	n	n	n	x	7.1µM	x
CCN(CC)C(=O)Cc1c(OC)ccc2cc(Br)ccc12	n	n	n	n	n	n
ClCC1=Nc2cccc3cccc(c23)N1	n	n	n	x	28µM	x
Cc1ccc(OCCNC(=O)/C=C/c2ccco2)cc1C	n	n	n	n	1.12µM	n
Cc1ccccc1NC(=O)C1c2cccc[n+]2CC(=O)N1c1c(C)cccc1C (stereo not given)	n	n	u	u	45µM	n
CC1CCN(C(c2ccc(F)cc2)c2sc3nc(-c4ccco4)nn3c2O)CC1 (stereo not given)	x	x	n	n	n	x
COC(=O)c1cc(OC)c(OC)cc1NC(=S)NC(=O)c1ccco1	n	n	n	n	11µM	n
CCCc1cc(=O)[nH]c2nnc(SCC(=O)Nc3cccc(C)c3)n12	x	x	n	n	n	x
Cc1c(NC(=O)c2ccc(Cl)cc2)cc(C(C)C)c(O)c1S(=O)(=O)c1ccccc1	x	x	n	n	n	x
N#CC1=C(N)Oc2ccc3ccc(O)cc3c2C1c1cccnc1 (stereo not given)	n	n	n	n	n	n
O=C(O)CC1(CC(=O)N2CCOCC2)CCCC1	n	n	35.5µM	n	n	n
Cn1c(=O)c2c(-c3ccc(Br)cc3)n(Cc3ccc(F)cc3)cc2n(C)c1=O	x	x	n	n	n	x
C#CCOCCOCCOCCNc1nc(N2CCN(C(=O)C([C@@H](C)CC)n3cc(C(N)Cc4ccc(O)cc4)nn3)CC2)nc(N2CCN(C(=O)[C@H](CCC(=O)O)n3cc(C(N)CO)nn3)CC2)n1 (stereo not given in full)	n	n	n	n	39.8µM	n
CCCc1nc(SCC(=O)N2CCCc3ccccc32)c2c(=O)n(C)c(=O)n(C)c2n1	40µM	n	n	n	n	n
COC(CNC(=O)c1ccc2c3c(onc13)-c1ccccc1C2=O)OC	n	n	n	n	12.6µM	u
O=C(CSc1nnnn1Cc1ccccc1)NCC(=O)c1ccccc1	n	n	n	n	50.1µM	n
CCOc1ccc(N=Cc2c(C)[nH]n(-c3nc4ccccc4[nH]3)c2=O)cc1	n	n	n	u	n	4µM
CCOc1ccccc1NC(=O)C1C2C=CC(O2)C1C(=O)O (stereo not given)	n	n	u	n	20µM	n
SMILES	AmpC no deterg	SARS PLpro yeast	AmpC detergent	TbPYK inhibitor	Sm TGR inh	RE007 growth inh
CCCNC(=O)c1nnsc1S(=O)(=O)c1ccc(Cl)cc1	n	n	n	n	0.32µM	11µM
O=C(CSc1nc2ccccc2nc1Cc1ccccc1)Nc1ccccc1C(F)(F)F	x	x	n	n	n	x
Oc1c(CN2CCCC(C(F)(F)F)C2)cc(Cl)c2ccccc12 (stereo not given)	n	n	n	n	2µM	u
O=C(CCl)Nc1cccc(S(=O)(=O)NC2=NCCC2)c1	n	n	n	n	6.3µM	n
CCN(Cc1ccncc1)Cc1c(O)ccc2cc(Br)ccc12	n	n	n	n	1.8µM	n
COC(C/C=C/C(=O)COCc1ccccc1)OC	n	n	n	n	16µM	n
CCCS(=O)(=O)c1nc(S(=O)(=O)c2ccc(C)cc2)c(N2CCCC2)s1	n	n	n	n	n	n
COCCn1nnnc1C(c1ccccc1)N1CCN(C)CC1 (stereo not given)	n	n	n	n	n	n
COc1cccc(Cn2c(NCc3ccc(C)cc3)nc3c2c(=O)n(C)c(=O)n3C)c1	x	x	n	n	n	x
O=C(CCn1c(=O)oc2ccccc21)N(Cc1ccccc1)c1ccccc1	n	n	n	n	n	n
